Laboratory results reported in the supplement of paper PMC10849652.
Of roughly 8,800 targets only a part is listed; those with a hit were picked by preference. About 0.5% of all pairs of compound and target were hits.

Key:
Experiment in all cases: log2 fold change, soluble protein after heating vs DMSO (PISA); higher = thermal stabilisation; K562 lysate, 10 uM; active = over 0.2 and 3.5 SD of the protein, either way, in both replicates (recomputed)
nilotinib = compound: Cc1cn(-c2cc(NC(=O)c3ccc(C)c(Nc4nccc(-c5cccnc5)n4)c3)cc(C(F)(F)F)c2)cn1 [nilotinib]
Method in brief: (§1)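 Values give the log-two fold change in thermal stability against solvent controls, from duplicates. Crude K562 extract at 1 mg/mL protein, made by dounce homogenisation in PBS pH 7.4 with 1 mM MgCl2, was treated with 10 μM compound for 30 min. After 3 min heating across 48°C-58°C, aliquots were pooled, adjusted to 0.5% NP-40 at 4°C and centrifuged at 21,000xg for 90 min. The supernatant was measured by TMTpro 16plex LC-MS/MS with channel sums equalised.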

[1] = compound: Cc1nc(Nc2n[nH]c3c2CN(C(=O)N[C@H](CN(C)C)c2ccccc2)C3(C)C)c2sccc2n1
Method in brief: as §1

dasatinib = compound: Cc1nc(Nc2ncc(C(=O)Nc3c(C)cccc3Cl)s2)cc(N2CCN(CCO)CC2)n1 [dasatinib]
Method in brief: as §1

[2] = compound: Cc1ncc(-c2ccnc(Nc3ccc(S(C)(=O)=O)cc3)n2)n1C(C)C
Method in brief: as §1

[3] = compound: Cn1cc(-c2ccc3c(c2)CCN3C(=O)Cc2cccc(C(F)(F)F)c2)c2c(N)ncnc21
Method in brief: as §1

quisinostat = compound: Cn1cc(CNCC2CCN(c3ncc(C(=O)NO)cn3)CC2)c2ccccc21 [quisinostat]
Method in brief: as §1

tipifarnib = compound: Cn1cncc1[C@@](N)(c1ccc(Cl)cc1)c1ccc2c(c1)c(-c1cccc(Cl)c1)cc(=O)n2C [tipifarnib]
Method in brief: as §1

[4] = compound: NC(=O)Nc1cc(-c2cccc(F)c2)sc1C(=O)N[C@H]1CCCNC1
Method in brief: as §1

[5] = compound: NC(=O)c1cnc(N[C@@H]2CCCC[C@@H]2N)nc1Nc1cccc(-n2nccn2)c1
Method in brief: as §1

[6] = compound: NC1(c2ccc(-c3nc4ccn5c(=O)[nH]nc5c4cc3-c3ccccc3)cc2)CCC1
Method in brief: as §1

[7] = compound: NCC(=O)Nc1ccc(-n2nc(C(F)(F)F)cc2-c2ccc3c(ccc4ccccc43)c2)cc1
Method in brief: as §1

vorinostat = compound: O=C(CCCCCCC(=O)Nc1ccccc1)NO [vorinostat]
Method in brief: as §1

silmitasertib = compound: O=C(O)c1ccc2c(c1)nc(Nc1cccc(Cl)c1)c1ccncc12 [silmitasertib]
Method in brief: as §1

[8] = compound: O=C1NC(=O)C(c2cnc3ccccn23)=C1c1cn2c3c(cc(F)cc13)CN(C(=O)N1CCCCC1)CC2
Method in brief: as §1

entospletinib = compound: c1cn2cc(-c3ccc4cn[nH]c4c3)nc(Nc3ccc(N4CCOCC4)cc3)c2n1 [entospletinib]
Method in brief: as §1

Measured: log2 fold change

HECTD4 (UniProt J3KPF0)
active: vorinostat -0.472
inactive: nilotinib 0.014 | [1] -0.009 | dasatinib -0.077 | [2] -0.007 | [3] 0.037 | quisinostat -0.145 | tipifarnib 0.016 | [4] 0.02 | [5] 0.011 | [6] 0.017 | [7] 0.051 | silmitasertib -0.003 | [8] 0.032 | entospletinib 0.001

KDM6A (UniProt O15550)
inactive: nilotinib 0.009 | [1] 0.033 | dasatinib 0.041 | [2] -0.009 | [3] 0.015 | quisinostat -0.062 | tipifarnib -0.031 | [4] 0.002 | [5] -0.017 | [6] 0.009 | [7] 0.026 | silmitasertib -0.059 | [8] -0.009 | entospletinib -0.02
active: vorinostat -0.299

HNRNPL, A0A3B3ITJ4
inactive: [5] 0.019

ITGB1BP2 (UniProt Q9UKP3)
inactive: dasatinib -0.104 | [3] 0.249 | [7] 0.053 | entospletinib 0.107

KIAA0930 isoform 2 (UniProt Q6ICG6)
Sequence of UniProt Q6ICG6 (Q6ICG6 whole entry, looked up): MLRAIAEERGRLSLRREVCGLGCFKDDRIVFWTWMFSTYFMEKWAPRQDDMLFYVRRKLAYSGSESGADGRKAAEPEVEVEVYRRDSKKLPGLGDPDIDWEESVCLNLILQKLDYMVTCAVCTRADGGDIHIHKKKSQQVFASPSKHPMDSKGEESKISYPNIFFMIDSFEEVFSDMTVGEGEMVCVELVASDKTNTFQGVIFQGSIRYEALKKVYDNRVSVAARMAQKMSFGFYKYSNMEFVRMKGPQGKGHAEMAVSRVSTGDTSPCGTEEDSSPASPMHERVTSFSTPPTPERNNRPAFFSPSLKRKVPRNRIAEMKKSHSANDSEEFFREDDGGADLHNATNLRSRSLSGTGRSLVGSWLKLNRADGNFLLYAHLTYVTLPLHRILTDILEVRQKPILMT
inactive: nilotinib -0.041 | [1] 0.05 | dasatinib 0.202 | [2] -0.109 | [3] -0.021 | quisinostat 0.03 | tipifarnib -0.037 | [4] -0.026 | [5] -0.047 | [7] 0.046 | [8] -0.057 | entospletinib 0.062

IMPDH2 (UniProt H0Y4R1)
inactive: nilotinib 0.106 | [1] -0.012 | dasatinib 0.004 | [2] 0.014 | [3] -0.066 | quisinostat -0.153 | tipifarnib -0.09 | [4] 0.02 | [5] -0.01 | [7] -0.044 | [8] 0.05 | entospletinib -0.042

GSTM2 (UniProt P28161)
inactive: nilotinib 0.124 | [1] -0.007 | dasatinib 0.027 | [2] 0.007 | [3] -0.005 | tipifarnib 0.064 | [5] -0.052 | [6] -0.019 | [7] 0.017 | entospletinib 0.044
active: vorinostat 0.323 | silmitasertib 0.378

GYPA (UniProt P02724)
inactive: dasatinib 0.097 | [3] 0.045 | quisinostat -0.062 | [4] 0.026 | [5] -0.047 | [6] -0.024 | [7] -0.028 | vorinostat 0.152 | silmitasertib -0.097 | [8] -0.04 | entospletinib 0.019

HTT (UniProt P42858)
active: vorinostat -0.331
inactive: nilotinib -0.106 | [1] 0.003 | dasatinib 0.001 | [2] 0.072 | [3] 0.072 | quisinostat -0.081 | tipifarnib -0.072 | [4] 0.041 | [6] 0.005 | [7] -0.029 | silmitasertib 0.04 | [8] 0 | entospletinib -0.042

IRS2 (UniProt Q9Y4H2)
inactive: nilotinib -0.05 | [1] -0.044 | dasatinib -0.018 | [2] -0.071 | [3] -0.074 | quisinostat -0.15 | tipifarnib -0.071 | [4] 0.142 | [5] 0.062 | [6] 0.112 | vorinostat -0.034 | silmitasertib -0.065 | [8] 0.14

HOMER3 (UniProt Q9NSC5)
inactive: quisinostat -0.147 | [4] 0.019 | [5] -0.023 | [8] -0.022

HMGN5 (UniProt Q5JSK9)
inactive: nilotinib -0.074 | [1] 0.062 | [2] -0.036 | tipifarnib 0.076 | [5] -0.035 | entospletinib -0.187

GNB4 (UniProt Q9HAV0)
Sequence of UniProt Q9HAV0 (Q9HAV0 whole entry, looked up): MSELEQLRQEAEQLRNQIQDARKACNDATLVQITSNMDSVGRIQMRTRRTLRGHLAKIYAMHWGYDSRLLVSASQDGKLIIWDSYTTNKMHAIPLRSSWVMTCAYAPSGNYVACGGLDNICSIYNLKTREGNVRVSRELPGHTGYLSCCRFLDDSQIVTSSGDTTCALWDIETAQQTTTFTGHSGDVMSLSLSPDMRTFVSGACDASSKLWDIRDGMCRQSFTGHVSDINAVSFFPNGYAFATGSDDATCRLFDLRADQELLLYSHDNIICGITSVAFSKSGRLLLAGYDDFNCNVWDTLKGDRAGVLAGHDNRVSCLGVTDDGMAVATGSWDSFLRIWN
inactive: nilotinib -0.083 | [1] 0.055 | dasatinib 0.048 | [2] 0.127 | [3] -0.097 | quisinostat 0.042 | tipifarnib 0.048 | [4] -0.172 | [5] 0.028 | [6] 0.007 | vorinostat 0.006 | silmitasertib 0.017 | [8] -0.059 | entospletinib 0.029

JAK3 (UniProt P52333)
inactive: quisinostat 0.131 | [4] 0.008 | [5] -0.056 | [7] -0.319 | [8] -0.002

IPP (UniProt Q9Y573)
Sequence of UniProt Q9Y573 (Q9Y573 whole entry, looked up): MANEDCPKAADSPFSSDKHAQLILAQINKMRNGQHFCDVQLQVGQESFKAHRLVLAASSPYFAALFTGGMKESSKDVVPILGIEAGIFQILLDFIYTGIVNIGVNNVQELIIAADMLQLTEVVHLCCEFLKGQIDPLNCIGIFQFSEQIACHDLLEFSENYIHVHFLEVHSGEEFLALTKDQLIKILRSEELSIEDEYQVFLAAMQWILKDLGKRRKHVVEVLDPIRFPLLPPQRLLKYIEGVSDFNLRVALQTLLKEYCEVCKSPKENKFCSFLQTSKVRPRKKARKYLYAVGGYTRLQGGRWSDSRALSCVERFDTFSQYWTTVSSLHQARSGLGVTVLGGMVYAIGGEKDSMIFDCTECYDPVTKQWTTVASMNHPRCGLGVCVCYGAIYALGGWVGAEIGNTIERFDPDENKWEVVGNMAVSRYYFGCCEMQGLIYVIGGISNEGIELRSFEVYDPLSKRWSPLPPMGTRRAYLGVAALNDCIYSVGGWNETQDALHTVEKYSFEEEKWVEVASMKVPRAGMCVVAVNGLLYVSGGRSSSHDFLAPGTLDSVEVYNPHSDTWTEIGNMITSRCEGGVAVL
active: vorinostat -0.633
inactive: dasatinib -0.244 | [3] 0.03 | [5] -0.097 | [6] 0.093 | [7] 0.04 | silmitasertib 0.205 | entospletinib 0.074

ITPR2 (UniProt Q14571)
Sequence of UniProt Q14571 (Q14571 whole entry, looked up): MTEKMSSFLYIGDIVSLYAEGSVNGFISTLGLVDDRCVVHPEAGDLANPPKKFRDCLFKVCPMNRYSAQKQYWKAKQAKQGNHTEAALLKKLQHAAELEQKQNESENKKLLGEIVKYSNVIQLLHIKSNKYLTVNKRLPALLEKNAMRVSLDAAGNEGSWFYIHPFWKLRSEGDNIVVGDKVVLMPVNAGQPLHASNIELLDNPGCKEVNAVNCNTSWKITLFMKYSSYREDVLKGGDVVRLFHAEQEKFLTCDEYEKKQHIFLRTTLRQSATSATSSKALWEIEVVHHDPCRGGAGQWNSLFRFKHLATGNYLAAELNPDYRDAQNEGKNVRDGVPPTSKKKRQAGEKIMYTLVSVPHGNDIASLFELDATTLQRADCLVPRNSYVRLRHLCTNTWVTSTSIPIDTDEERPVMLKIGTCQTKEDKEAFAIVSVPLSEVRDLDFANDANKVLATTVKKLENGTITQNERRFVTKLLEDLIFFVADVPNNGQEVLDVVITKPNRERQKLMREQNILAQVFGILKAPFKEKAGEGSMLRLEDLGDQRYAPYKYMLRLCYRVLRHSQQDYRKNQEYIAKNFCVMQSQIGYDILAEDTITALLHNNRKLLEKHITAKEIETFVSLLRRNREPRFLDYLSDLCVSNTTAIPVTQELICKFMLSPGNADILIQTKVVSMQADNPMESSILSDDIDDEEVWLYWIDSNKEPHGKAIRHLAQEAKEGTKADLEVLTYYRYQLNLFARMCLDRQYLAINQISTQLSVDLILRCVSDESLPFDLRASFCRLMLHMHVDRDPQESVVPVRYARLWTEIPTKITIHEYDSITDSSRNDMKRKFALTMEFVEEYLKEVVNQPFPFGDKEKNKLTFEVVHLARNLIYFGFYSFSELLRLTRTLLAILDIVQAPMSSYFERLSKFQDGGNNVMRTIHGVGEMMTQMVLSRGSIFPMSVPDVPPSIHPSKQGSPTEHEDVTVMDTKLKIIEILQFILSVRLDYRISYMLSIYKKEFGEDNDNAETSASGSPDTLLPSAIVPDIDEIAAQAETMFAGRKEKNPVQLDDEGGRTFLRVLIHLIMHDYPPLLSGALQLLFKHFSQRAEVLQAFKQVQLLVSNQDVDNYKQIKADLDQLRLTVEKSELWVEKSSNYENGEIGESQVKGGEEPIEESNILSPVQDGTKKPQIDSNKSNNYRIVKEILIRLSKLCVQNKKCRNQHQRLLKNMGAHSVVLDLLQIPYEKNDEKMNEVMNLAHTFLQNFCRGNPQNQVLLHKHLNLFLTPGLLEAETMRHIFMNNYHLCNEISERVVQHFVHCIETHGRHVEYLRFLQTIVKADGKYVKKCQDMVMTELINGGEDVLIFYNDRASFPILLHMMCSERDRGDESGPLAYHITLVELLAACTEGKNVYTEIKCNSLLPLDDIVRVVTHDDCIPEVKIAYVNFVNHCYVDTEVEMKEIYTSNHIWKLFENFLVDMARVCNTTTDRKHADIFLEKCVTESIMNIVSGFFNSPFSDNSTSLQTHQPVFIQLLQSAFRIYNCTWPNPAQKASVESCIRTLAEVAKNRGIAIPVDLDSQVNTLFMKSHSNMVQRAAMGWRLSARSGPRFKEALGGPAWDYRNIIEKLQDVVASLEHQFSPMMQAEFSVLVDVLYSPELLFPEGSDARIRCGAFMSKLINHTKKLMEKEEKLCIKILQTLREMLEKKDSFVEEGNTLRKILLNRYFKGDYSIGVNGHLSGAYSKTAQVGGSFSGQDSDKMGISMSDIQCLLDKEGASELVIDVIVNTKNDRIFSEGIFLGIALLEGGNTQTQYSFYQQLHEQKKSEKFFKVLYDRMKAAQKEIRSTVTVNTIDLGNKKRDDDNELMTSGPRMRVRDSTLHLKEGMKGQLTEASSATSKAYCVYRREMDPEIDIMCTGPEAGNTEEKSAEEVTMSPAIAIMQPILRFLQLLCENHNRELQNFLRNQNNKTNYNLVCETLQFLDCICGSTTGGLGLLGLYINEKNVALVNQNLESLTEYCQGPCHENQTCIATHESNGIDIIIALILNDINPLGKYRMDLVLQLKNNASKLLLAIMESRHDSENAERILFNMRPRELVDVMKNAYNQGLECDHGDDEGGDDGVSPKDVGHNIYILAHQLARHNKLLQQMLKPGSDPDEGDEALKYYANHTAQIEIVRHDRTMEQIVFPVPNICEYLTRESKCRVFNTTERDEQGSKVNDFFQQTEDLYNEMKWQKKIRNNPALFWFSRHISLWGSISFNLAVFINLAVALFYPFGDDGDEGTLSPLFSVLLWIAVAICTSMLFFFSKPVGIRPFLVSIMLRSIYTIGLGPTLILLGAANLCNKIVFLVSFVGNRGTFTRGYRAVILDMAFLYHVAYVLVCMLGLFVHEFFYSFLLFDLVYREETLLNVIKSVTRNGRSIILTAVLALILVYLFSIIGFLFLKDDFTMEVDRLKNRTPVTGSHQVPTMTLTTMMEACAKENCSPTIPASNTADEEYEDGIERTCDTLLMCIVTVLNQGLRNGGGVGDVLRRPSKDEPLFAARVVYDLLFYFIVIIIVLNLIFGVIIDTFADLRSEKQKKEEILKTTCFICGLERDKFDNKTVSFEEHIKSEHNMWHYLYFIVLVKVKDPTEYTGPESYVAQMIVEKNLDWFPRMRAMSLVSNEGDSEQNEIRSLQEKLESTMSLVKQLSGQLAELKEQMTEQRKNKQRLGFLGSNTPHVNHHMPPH
inactive: nilotinib -0.008 | [1] -0.081 | dasatinib 0.019 | [2] 0.048 | [3] -0.078 | tipifarnib 0.003 | [5] 0.277 | [6] -0.12 | silmitasertib 0.024
active: vorinostat -0.965

HSPA8 (UniProt E9PN89)
inactive: nilotinib 0.013 | [1] -0.008 | dasatinib -0.209 | [2] -0.055 | [3] -0.032 | quisinostat -0.415 | tipifarnib 0.006 | [4] 0 | [5] 0.084 | [6] -0.089 | vorinostat -0.01 | silmitasertib 0.016 | [8] -0.017 | entospletinib -0.024

ITPRIP (UniProt Q8IWB1)
inactive: dasatinib -0.017 | [3] 0.005 | [6] 0.06 | vorinostat -0.33 | silmitasertib 0.095

GTPBP6 (UniProt O43824)
inactive: dasatinib -0.025 | [3] 0.136 | [7] 0.069 | entospletinib 0.255

ISL2 (UniProt Q96A47)
inactive: dasatinib 0.015 | [3] 0.053 | quisinostat 0.055 | [4] -0.092 | [6] 0.014 | vorinostat -0.026 | silmitasertib 0.04 | [8] 0.179

HNRNPD (UniProt D6RF44)
inactive: nilotinib -0.03 | [1] 0.11 | [2] 0.103 | quisinostat -0.061 | tipifarnib 0.12 | [4] -0.353 | [8] -0.04

HNRNPM (UniProt M0QZM1)
inactive: dasatinib -0.022 | [3] -0.163 | quisinostat 0 | [4] -0.012 | [7] 0.125 | [8] 0.038 | entospletinib 0

HNRNPUL1 (UniProt M0R247)
inactive: [6] -0.063 | vorinostat 0.197 | silmitasertib -0.037

HYDIN (UniProt Q4G0P3)
inactive: dasatinib -0.034 | [3] 0.219 | [5] -0.282 | [7] 0.028 | entospletinib -0.005

HSPBAP1 (UniProt Q96EW2)
inactive: nilotinib 0.1 | [1] 0.039 | dasatinib 0.011 | [2] 0.14 | [3] 0.213 | quisinostat -0.07 | tipifarnib 0.056 | [4] 0.024 | [5] -0.056 | [6] 0.032 | vorinostat -0.07 | silmitasertib 0.044 | [8] -0.014 | entospletinib -0.125

HECW2 (UniProt Q9P2P5)
active: quisinostat -0.513
inactive: nilotinib -0.147 | [1] 0.021 | dasatinib -0.031 | [2] -0.092 | [3] -0.103 | tipifarnib -0.041 | [4] -0.035 | [6] 0.126 | [7] -0.018 | vorinostat -0.058 | silmitasertib 0.011 | [8] -0.004 | entospletinib -0.09

IGFBP4 (UniProt P22692)
inactive: nilotinib 0.005 | [1] -0.01 | dasatinib 0.085 | [2] -0.053 | [3] -0.022 | quisinostat -0.049 | tipifarnib 0.119 | [4] -0.021 | [5] 0.293 | [6] -0.026 | vorinostat 0.049 | silmitasertib -0.026 | [8] 0.023

HLTF (UniProt Q14527)
Sequence of UniProt Q14527 (Q14527 whole entry, looked up): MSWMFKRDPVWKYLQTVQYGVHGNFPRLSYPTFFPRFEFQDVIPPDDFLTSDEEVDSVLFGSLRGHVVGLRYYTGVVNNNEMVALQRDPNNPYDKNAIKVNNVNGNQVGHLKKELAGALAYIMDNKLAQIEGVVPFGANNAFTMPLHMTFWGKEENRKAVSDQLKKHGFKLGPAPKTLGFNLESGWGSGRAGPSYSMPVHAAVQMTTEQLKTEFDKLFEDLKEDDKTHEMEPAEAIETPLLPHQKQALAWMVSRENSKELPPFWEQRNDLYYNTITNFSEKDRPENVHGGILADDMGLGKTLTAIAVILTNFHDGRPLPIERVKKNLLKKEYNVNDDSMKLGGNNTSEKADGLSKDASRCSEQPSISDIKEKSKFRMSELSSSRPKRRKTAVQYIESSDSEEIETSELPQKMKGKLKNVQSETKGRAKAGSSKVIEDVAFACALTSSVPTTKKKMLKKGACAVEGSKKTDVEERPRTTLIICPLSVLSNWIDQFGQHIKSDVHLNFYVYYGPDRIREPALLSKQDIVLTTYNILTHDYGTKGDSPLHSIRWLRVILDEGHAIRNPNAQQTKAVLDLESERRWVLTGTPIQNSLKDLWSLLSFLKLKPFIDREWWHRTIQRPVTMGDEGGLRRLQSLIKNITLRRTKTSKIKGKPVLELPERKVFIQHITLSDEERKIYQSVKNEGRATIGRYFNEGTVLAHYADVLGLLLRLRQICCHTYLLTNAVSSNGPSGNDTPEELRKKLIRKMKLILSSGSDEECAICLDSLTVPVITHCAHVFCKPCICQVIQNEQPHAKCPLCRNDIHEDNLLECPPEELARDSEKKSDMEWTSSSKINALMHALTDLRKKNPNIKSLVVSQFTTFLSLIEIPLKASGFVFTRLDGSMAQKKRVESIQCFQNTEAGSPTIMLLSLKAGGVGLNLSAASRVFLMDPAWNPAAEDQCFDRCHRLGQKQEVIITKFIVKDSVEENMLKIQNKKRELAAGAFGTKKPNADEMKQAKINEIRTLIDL
inactive: nilotinib -0.039 | [1] 0.004 | dasatinib -0.041 | [2] -0.051 | [3] 0.05 | quisinostat 0.021 | tipifarnib -0.148 | [4] 0.102 | [5] 0.055 | [6] -0.085 | [7] 0.046 | silmitasertib 0.101 | [8] -0.101 | entospletinib 0.017
active: vorinostat -0.246

GPLD1 (UniProt P80108)
inactive: dasatinib -0.255 | [3] 0 | quisinostat 0.108 | [4] 0.153 | [8] 0.366

H3-3A (UniProt P84243)
inactive: quisinostat 0.014 | [4] 0.032 | [5] 0 | [6] -0.093 | [7] 0.021 | vorinostat -0.077 | silmitasertib 0 | [8] 0.026 | entospletinib -0.035

HMGA1 isoform 2 (UniProt P17096)
inactive: nilotinib 0.209 | [1] 0.014 | dasatinib 0.091 | [2] 0.395 | [3] -0.099 | quisinostat 0.289 | tipifarnib 0.168 | [4] -0.018 | [5] -0.064 | [6] -0.101 | vorinostat 0.205 | silmitasertib -0.047 | [8] 0.128

GPA33 (UniProt Q99795)
inactive: nilotinib -0.085 | [1] -0.093 | dasatinib -0.077 | [2] -0.023 | [3] -0.09 | tipifarnib 0.022 | [5] -0.045 | [6] 0.047 | [7] 0.041 | vorinostat 0.14 | silmitasertib 0.051 | entospletinib 0.017
